Hit rate of the full screen: of about 67,000 compounds, about 300 (0.45%) showed an effect of 50% or more. The sample holds strong results, similar compounds and a random draw of the others, so the mix is not that of the screen.
These molecules were tested against Polyketide synthase Pks13 (Mycobacterium tuberculosis (strain ATCC 25618 / H37Rv)) (UniProt I6X8D2) (assay: Mycobacterium tuberculosis Polyketide synthase 13 Thioesterase (PKS13)). Conditions: 30 µM.
Polyketide synthase Pks13 (Mycobacterium tuberculosis (strain ATCC 25618 / H37Rv)), sequence (I6X8D2 whole entry): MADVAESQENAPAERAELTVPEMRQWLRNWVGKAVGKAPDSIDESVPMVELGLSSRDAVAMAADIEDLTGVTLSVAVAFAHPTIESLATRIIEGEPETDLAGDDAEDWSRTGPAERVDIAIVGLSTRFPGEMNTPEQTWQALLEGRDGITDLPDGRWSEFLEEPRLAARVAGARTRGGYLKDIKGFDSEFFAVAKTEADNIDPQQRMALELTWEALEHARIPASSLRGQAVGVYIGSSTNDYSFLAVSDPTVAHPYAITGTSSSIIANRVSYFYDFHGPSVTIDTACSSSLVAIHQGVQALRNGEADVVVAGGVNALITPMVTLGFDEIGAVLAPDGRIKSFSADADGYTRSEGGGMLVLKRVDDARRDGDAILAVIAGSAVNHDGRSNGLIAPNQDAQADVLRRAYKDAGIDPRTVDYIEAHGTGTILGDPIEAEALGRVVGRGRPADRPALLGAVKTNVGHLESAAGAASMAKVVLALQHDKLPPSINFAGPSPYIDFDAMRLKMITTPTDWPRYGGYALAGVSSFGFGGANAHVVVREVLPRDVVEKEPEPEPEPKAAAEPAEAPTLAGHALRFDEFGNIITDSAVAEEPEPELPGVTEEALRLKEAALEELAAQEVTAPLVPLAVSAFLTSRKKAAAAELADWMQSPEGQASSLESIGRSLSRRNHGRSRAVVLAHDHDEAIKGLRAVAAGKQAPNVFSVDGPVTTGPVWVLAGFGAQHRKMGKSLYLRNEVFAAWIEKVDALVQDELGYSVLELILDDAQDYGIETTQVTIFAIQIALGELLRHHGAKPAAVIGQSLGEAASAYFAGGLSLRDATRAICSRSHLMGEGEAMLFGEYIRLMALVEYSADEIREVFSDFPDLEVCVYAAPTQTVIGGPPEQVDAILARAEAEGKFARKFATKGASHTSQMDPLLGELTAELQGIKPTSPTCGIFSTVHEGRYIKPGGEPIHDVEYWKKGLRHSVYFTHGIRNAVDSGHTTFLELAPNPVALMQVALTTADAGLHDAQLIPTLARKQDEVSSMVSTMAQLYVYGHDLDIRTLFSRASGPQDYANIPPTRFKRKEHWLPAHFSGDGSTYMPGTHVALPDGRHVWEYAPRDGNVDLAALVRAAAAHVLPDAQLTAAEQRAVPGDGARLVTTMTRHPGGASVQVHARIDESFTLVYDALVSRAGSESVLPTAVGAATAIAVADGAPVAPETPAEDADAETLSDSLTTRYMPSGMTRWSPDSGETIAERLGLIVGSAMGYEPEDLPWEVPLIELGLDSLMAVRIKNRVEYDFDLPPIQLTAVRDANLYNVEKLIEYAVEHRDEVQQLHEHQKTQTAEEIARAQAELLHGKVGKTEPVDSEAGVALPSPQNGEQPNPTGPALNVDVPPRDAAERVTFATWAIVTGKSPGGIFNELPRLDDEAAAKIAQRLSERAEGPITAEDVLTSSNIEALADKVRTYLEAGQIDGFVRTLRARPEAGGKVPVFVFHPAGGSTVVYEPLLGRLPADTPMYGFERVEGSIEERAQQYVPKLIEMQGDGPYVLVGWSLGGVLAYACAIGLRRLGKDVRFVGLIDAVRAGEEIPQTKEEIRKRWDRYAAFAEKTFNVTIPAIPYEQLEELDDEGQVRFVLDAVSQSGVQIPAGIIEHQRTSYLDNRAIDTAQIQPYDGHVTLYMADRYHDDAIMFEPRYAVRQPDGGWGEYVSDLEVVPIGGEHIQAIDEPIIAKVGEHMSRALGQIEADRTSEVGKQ
Assay type: functional
Set-up: scale not given: in the data most compounds retested in dose-response had high values
Fc1cnc(N2CCO[C@H]3CN(CC4CCCC4)C[C@H]32)nc1 was tested, and the Percent Effect was -14.5%. In the case of CC(C)(C)C(=O)N1CCCN(c2ncnc3nc(N)ccc23)CC1, the Percent Effect is reported as 18.3%. With CC(C)c1cc(CN2CCNCC2)no1 the Percent Effect was 18.9%. COC(=O)c1cc(NC2CCN(CC(F)(F)F)C2=O)ccc1C (centres undefined) was tested, and the Percent Effect was 9.8%. Cc1c(C(=O)N2CCC2)nnn1-c1ccc2ncccc2c1 gave a Percent Effect of -7.58%. With O=C(c1ccc(-n2cncn2)cc1)N1CCN(c2cnccn2)CC1 the Percent Effect was -11.1%. Cc1noc(C)c1CN1CC[C@H]2C[C@@H](c3ccncn3)O[C@@H]2C1 showed a Percent Effect of -34.7%. NC(=O)C1CCN(c2nc3nccc(-c4ccccc4)c3c(=O)[nH]2)CC1 was tested, and the Percent Effect was -5.28%. CC(C)c1cc(C(=O)N2C[C@H]3CC[C@@H]2CN(Cc2ccccn2)C3)no1 gave a Percent Effect of -30.6%. For Cn1ccc(C(=O)NCc2ccc(CN3CCCC3)cc2)cc1=O, the Percent Effect was -2.41%. For COc1ccc(CN2C[C@H](OCC3CCOCC3)[C@H]3COC[C@H]32)cc1, the Percent Effect was -3.35%. CN1CC[C@H]2CN(C(=O)c3csc(Cc4ccccc4)n3)C[C@H]21 showed a Percent Effect of -37.9%. With O=C(Cc1cccc(F)c1)N1CCc2ncnc(NC3CCC3)c2CC1 the Percent Effect was -11.9%. Molecule CNC(=O)N1CCc2cc(C(=O)NCC3CC3)c(NC(C)C)nc2CC1 has a Percent Effect of 51.5%. For c1cnc(N2CCC3(CCCN(CC4CCCCC4)C3)C2)cn1 (centres undefined), the Percent Effect was 66.6%. Work on CN1CCc2cc(C(=O)N(C)C)c(NCC3CC3)nc2CC1 yielded a Percent Effect of -5.51%. Work on Cc1ccc(N2CC[C@@H]3CN(Cc4cc[nH]n4)C[C@@H]3C2)nn1 yielded a Percent Effect of 3.96%. With CN(Cc1cncnc1)[C@@H]1CN(Cc2ccco2)C[C@@H]2CCCO[C@@H]21 the Percent Effect was -4.7%. For CCc1nc(C2CCCN2C(=O)c2ncoc2CC)no1 (centres undefined), the Percent Effect was -6.87%. CCOc1cc(F)ccc1NS(=O)(=O)c1cc(C)c(C(=O)O)s1 showed a Percent Effect of 4.81%. With CC(=O)N1C[C@@H](c2ccsc2)[C@@H]2CN(Cc3ccccc3C)CC[C@@H]21 the Percent Effect was -7.95%. With Cc1cccc(CN2C[C@@H]3CN(C(=O)c4ccco4)C[C@@H]3C2=O)c1 the Percent Effect was -32.5%. CS(=O)(=O)NC[C@]12COC[C@H]1CN(C(=O)CCc1ccccc1)C2 gave a Percent Effect of -0.91%. Work on Cc1cccc(OC2CCN(c3ccc(C#N)cn3)CC2)n1 yielded a Percent Effect of 22.3%. O[C@@H]1C[C@@](CNCC2CC2)(COc2cccnc2)C[C@@H]1O gave a Percent Effect of -28.2%. Cc1ncc(CN)c(-c2cn(C)c3ccccc23)n1 was tested, and the Percent Effect was 140%. COCCCN1C(=O)CC[C@H]2CN(Cc3ccc4occc4c3)CC[C@H]21 was tested, and the Percent Effect was -8.86%. For CCS(=O)(=O)N1C[C@@H]2CN(Cc3ccco3)CCO[C@@H]2C1, the Percent Effect was -0.26%. Work on CCC(O)CN1CCN(C(=O)c2ccc(N(C)C)nn2)CC1 (centres undefined) yielded a Percent Effect of 5.36%. Work on CCn1cc(-c2cc(C(F)F)n3nc(CC(=O)O)nc3n2)cn1 yielded a Percent Effect of 62.5%. With Cc1cc(CN(C)C(=O)c2ccc(C(F)(F)F)nc2)no1 the Percent Effect was -4.93%. Molecule Cc1nc([C@@H]2C[C@@H]3CCN(Cc4cnn(C)c4)C[C@H]3O2)sc1C has a Percent Effect of -30.4%. Molecule COc1ccc2c(c1)c(-c1nc(N(C)C)ncc1CN)cn2C has a Percent Effect of -8.95%. CO[C@H]1CCN(S(=O)(=O)N(C)C)[C@@H]2CN(Cc3cccnc3)C[C@H]12 gave a Percent Effect of 12.3%. In the case of Cc1ccc(-c2ncc(C(=O)NCCNC(=O)C(C)C)s2)c(C)c1, the Percent Effect is reported as 1.54%. In the case of Cc1noc(C)c1CCC(=O)NCC1(O)CCCN(c2ccccn2)C1 (centres undefined), the Percent Effect is reported as 9.52%. Work on NC(=O)C1CCN(c2cncc(-n3cccn3)n2)CC1 yielded a Percent Effect of 9.01%. Molecule Cc1ccc(CNC(=O)NCCCn2nc3ccccn3c2=O)s1 has a Percent Effect of 96.8%. CN1CC2(CCCN(Cc3nnc(-c4ccccc4)o3)CC2)OC1=O (centres undefined) was tested, and the Percent Effect was -7.32%. Molecule NC(=O)c1cc(C2CC2)nc2ccc(F)cc12 has a Percent Effect of 87.8%. Molecule NC(=O)N1CCCC(C(=O)N2CCN(c3nsc4ccccc34)CC2)C1 (centres undefined) has a Percent Effect of -37.1%. For COc1cccc(-c2cccc(CN3C[C@@H]4CC[C@H](C3)N(C)C4=O)c2)c1, the Percent Effect was 6.34%. Molecule O=C1NC(c2ccccc2)=N[C@@]12CC[C@@H]1CN(Cc3nccs3)C[C@@H]12 has a Percent Effect of 23.9%. COc1cccc(CNC[C@@]2(COc3cccnc3)C[C@@H](O)[C@@H](O)C2)c1 was tested, and the Percent Effect was 3.65%. Molecule COc1ccc(CCC(C)Nc2cccc(SC)c2)cc1 (centres undefined) has a Percent Effect of 65.2%. Molecule CC(C)N1CCO[C@H]2CN(C(=O)c3ccncc3F)C[C@H]21 has a Percent Effect of -27%. CC(C)(C)c1ncc(CNc2ccccc2SCCC(N)=O)s1 was tested, and the Percent Effect was 4.25%. With O=C(C1CCC1)N1CCO[C@H]2[C@H](OCCCn3cccn3)CC[C@@H]21 the Percent Effect was -40.4%. Work on Cc1ccnc(OC[C@]23COC[C@H]2CN(C(=O)c2cnccn2)C3)n1 yielded a Percent Effect of -10.7%. CC(C)OCc1ncn2c1CN(Cc1ccc(F)cc1)CCC2 showed a Percent Effect of -26.5%. Cc1nc2cc(C3CCCCN3C(=O)C3CC3)nn2c(O)c1C (centres undefined) showed a Percent Effect of 9.02%. NC(=O)COc1ccc(CN2CC[C@@]3(O)CCCC[C@H]3C2)cc1Cl showed a Percent Effect of -1.23%. CC(=O)c1cc(CN2C[C@H]3CC[C@@H]2CN(S(=O)(=O)N(C)C)C3)cs1 was tested, and the Percent Effect was -12.2%. Molecule COc1ccc(CCNC(=O)C(C)Nc2cccc(C)c2C)cc1 (centres undefined) has a Percent Effect of 10.4%. Molecule CCOc1ccc(NC2CCN(CC(F)(F)F)C2=O)cc1C (centres undefined) has a Percent Effect of 7.36%. For CCc1ccc(C(O)CN2CCN(c3cccc(OC)c3)CC2)cc1 (centres undefined), the Percent Effect was 56.5%. Molecule CC(C)c1n[nH]c(C(=O)Nc2ccccn2)c1Br has a Percent Effect of -9.25%. CC(C)C(=O)N1CCN(C(=O)c2cscn2)[C@H]2CS(=O)(=O)C[C@H]21 gave a Percent Effect of -12.2%. Cc1nnc(N2C[C@@H](OCC3CCCC3)[C@H]3OCCC[C@H]32)s1 was tested, and the Percent Effect was -34.8%. O=C(Nc1nc2c(s1)CN(S(=O)(=O)C1CC1)CC2)c1cccc(Cl)c1 was tested, and the Percent Effect was 75.5%. For CSc1ncccc1C(=O)N1C[C@H]2CC[C@@H]1CN(c1cnccn1)C2, the Percent Effect was -2.08%. Cc1ccc(CNC(=O)C2CCCCN2C(=O)OC(C)(C)C)cn1 (centres undefined) was tested, and the Percent Effect was 56.8%. COc1cc(/C=C/c2ncc(C(=O)O)s2)cc(Cl)c1O showed a Percent Effect of 64.9%. Molecule CCC1(CC)Cc2ccccc2-c2nc(NCCCO)[nH]c(=O)c21 has a Percent Effect of 88.8%. O=C(O)C1c2nc[nH]c2CCN1Cc1cc(-c2ccccc2)no1 (centres undefined) was tested, and the Percent Effect was -11.2%. Work on Cc1nc(-c2ccc(Cl)s2)sc1C(=O)NCCS(N)(=O)=O yielded a Percent Effect of 54%. With CN(C)C[C@H]1OC[C@@H]2CN(C(=O)NCc3cccnc3)CC[C@@H]21 the Percent Effect was 1.8%. With COc1ccc(C2CCCN2C(=O)c2cc3c([nH]c2=O)CCC3)cc1 (centres undefined) the Percent Effect was 57.9%. O=S(=O)(C1CC1)N1CCO[C@@H]2CN(Cc3ccco3)C[C@@H]2C1 was tested, and the Percent Effect was -22.6%.
